Data reported in PubChem BioAssay (Tox21).
“And” between values parts separate entries of the source, which are not always exact repeats. Identical values can stand only once. Results filed as inconclusive are left out. Where a structure was tested more than once in an assay, its records may differ in their call. The source made the active and inactive calls. Unless noted, the call rests on the fitted dose curve; in most records, active means well fitted curve in the direction sought with a large enough effect in the repeat runs; inconclusive means weak or mixed curves; inactive means no such curve, though single readings can be large; an effect the other way counts as inactive or inconclusive.

What was measured:
[1] = molecular target: Estrogen receptor (Homo sapiens) (UniProt P03372); assay: qHTS assay to identify small molecule antagonists of the estrogen receptor alpha (ER-alpha) signaling pathway using the BG1 cell line in the presence of 0.1 nM 17-beta-estradiol (AID 1259244); further: nearly all actives have a fitted effect of over 50% in size; further: potency means the concentration at half of the fitted maximal effect
Estrogen receptor (Homo sapiens), sequence (P03372 whole entry, looked up): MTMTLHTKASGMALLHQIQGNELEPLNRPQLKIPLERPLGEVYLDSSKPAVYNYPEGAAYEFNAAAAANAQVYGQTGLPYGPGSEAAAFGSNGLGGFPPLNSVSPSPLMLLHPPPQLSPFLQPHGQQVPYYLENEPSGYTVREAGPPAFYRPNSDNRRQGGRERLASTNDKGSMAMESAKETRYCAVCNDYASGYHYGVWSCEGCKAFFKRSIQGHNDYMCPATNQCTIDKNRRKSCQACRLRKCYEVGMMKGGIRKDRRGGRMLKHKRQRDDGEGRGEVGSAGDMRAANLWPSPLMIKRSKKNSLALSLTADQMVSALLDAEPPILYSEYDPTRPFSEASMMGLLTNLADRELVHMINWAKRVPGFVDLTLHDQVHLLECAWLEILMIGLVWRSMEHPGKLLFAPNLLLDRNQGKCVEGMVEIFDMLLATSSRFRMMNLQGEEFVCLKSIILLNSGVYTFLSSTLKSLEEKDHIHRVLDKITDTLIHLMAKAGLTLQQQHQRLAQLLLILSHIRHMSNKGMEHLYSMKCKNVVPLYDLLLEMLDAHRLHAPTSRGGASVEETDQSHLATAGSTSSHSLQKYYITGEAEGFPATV
How it was run: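 Luciferase luminescence (ONE-Glo, 30 min at room temperature) was read after 22 hr at 37C exposure to compounds plus 17beta-estradiol at 0.1 nM final. Cells were VM7Luc4E2 with endogenous ER-alpha and an ERE-driven luciferase, pre-cultured 5 days in hormone-depleted medium.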

[2] = qHTS assay to identify small molecule HDAC inhibitors (AID 1259364); further: nearly all actives have a fitted effect of over 45% in size; further: potency means the concentration at half of the fitted maximal effect
How it was run: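 Luminescence read after 30 min room-temperature HDAC-Glo incubation measures cellular class I/II HDAC activity. Compounds were applied for 2 hr at 37 C to HCT-116 wild-type cells seeded the day before.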

[3] = qHTS assay to identify small molecule HDAC inhibitors - cell viability counter screen (AID 1259365); further: series mostly up to about 92 µM; nearly all actives have a fitted effect of over 50% in size
How it was run: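 CellTiter-Glo luminescence (30 min, room temperature) reported viability after a 2 h compound exposure at 37 C. Cells: wild-type HCT-116, 1,500 per well, seeded the night before.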

[4] = qHTS assay to identify small molecule antagonists of the sonic hedgehog signaling (Shh) pathway - cell viability counter screen (AID 1259367); further: nearly all actives have a fitted effect of over 55% in size; further: potency means the concentration at half of the fitted maximal effect
How it was run: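 Tox21 library chemicals were tested on a Gli1-Luc NIH/3T3 clone (2,000 cells/well) stimulated by conditioned medium; viability was quantified as fluorescence from CellTiter-Fluor reagent added at 23 hr.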

[5] = qHTS assay to identify small molecule agonists of the sonic hedgehog signaling (Shh) pathway (AID 1259368; calls by dose curve;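 further: NIH/3T3-derived 3T3Gli1-Luc cells carrying a stable Gli1-driven firefly luciferase reporter; series mostly up to about 92 µM; nearly all actives have a fitted effect of over 15% in size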)
How it was run: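 Luminescence was read after 30 min at room temperature with luciferase reagent. Before that, 3T3Gli1-Luc cells (NIH/3T3 clone, stable Gli1-Luc reporter; 2,000/well) were exposed to compounds for 24 hr at 37C, 5% CO2, compounds being added 4 hr post-plating.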

[6] = qHTS assay to identify small molecule antagonists of the sonic hedgehog signaling (Shh) pathway (AID 1259369; calls by dose curve; further: nearly all actives have a fitted effect of over 45% in size; further: potency means the concentration at half of the fitted maximal effect)
How it was run: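 Antagonist mode: compound added to 3T3 Gli1-Luc cells followed by conditioned-medium stimulation, 24 h at 37 C, 5% CO2. Inhibition taken as loss of Gli1-driven luciferase luminescence.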

[7] = qHTS assay to identify small molecule agonists of the sonic hedgehog signaling (Shh) pathway - cell viability counter screen (AID 1259366); further: nearly all actives have a fitted effect of over 50% in size; further: potency means the concentration at half of the fitted maximal effect
How it was run: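 Cytotoxicity counter screen: CellTiter-Fluor reagent added after 23 h compound exposure, then 1 h at 37C and fluorescence read. Cells were 3T3 Gli1-Luc, seeded 2,000 per well and dosed 4 h post-plating.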

[8] = qHTS assay to identify small molecule phospholipidosis (PLD) inducers (AID 1259344; active means well fitted curve in the direction sought with a large enough effect; an effect the other way counts as inactive or inconclusive)
How it was run: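 Image-based: LipidTOX Red pit count/intensity per well and per cell; HepG2, 24 h compound at 37 C, PFA fixation, Hoechst counterstain.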
On the % scale 0 is the no-effect control and ±100 the full control effect.

O=P(Cl)(Cl)Cl
inactive: Potency [1] | Potency [2] | Potency [3] | Potency [4] | Potency [5] | Potency [6]

O=C(NC(=O)c1c(F)cccc1F)Nc1ccc(Oc2ccc(C(F)(F)F)cc2Cl)cc1F
inactive: Potency [2] | Potency [3] | Potency [7] | Potency [4] | Potency [5]
active: Potency [6] 6.86 µM

N#CSCc1ccccc1
inactive: Potency [1] | Potency [2] | Potency [3] | Potency [7] | Potency [5]

O=[N+]([O-])c1cccc2cccc([N+](=O)[O-])c12
inactive: Potency [2] | Potency [3] | Potency [7] | Potency [4] | Potency [5]

O=[N+]([O-])c1ccccc1-c1ccccc1
inactive: Potency [1] | Potency [2] | Potency [3] | Potency [7] | Potency [4] | Potency [5] | Potency [6]

CCN1CCC2(CC1)COc1cc3c(cc12)N(C(=O)c1ccc(-c2ccc(-c4nnc(C)o4)cc2C)cc1)CC3
active: Potency [1] 50.2 µM | Potency [7] 63.3 µM | Potency [4] 63.3 µM | Potency [6] 2 µM
inactive: Potency [2] | Potency [3] | Potency [5]

CNC(=O)O/N=C(\C)C(C)S(C)(=O)=O (centres undefined)
active: Potency [6] 282 µM
inactive: Potency [2] | Potency [3] | Potency [5]

O.O.O.O.O.O.O=S(=O)([O-])[O-].[Ni+2]
inactive: Potency [2] | Potency [3] | Potency [7] | Potency [4] | Potency [5] | Potency [6]

CC1CCCC1
inactive: Potency [2] | Potency [3] | Potency [7] | Potency [4] | Potency [5] | Potency [6]

BrCC(Br)(Br)Br
inactive: Potency [2] | Potency [3] | Potency [7] | Potency [4] | Potency [5] | Potency [6]

CCCCCON=O
inactive: Potency [2] | Potency [3] | Potency [4] | Potency [5]

CCN(CC)Cc1nccn1-c1ccc([N+](=O)[O-])cc1C(=O)c1ccccc1Cl
inactive: PLD induction [8] 0.825% [at 7.66 µM] | Potency [2] | Potency [5] | Potency [6]

CCC[CH2][Sn]([CH2]CCC)([CH2]CCC)[CH2]CCC
active: Potency [7] 13.7 µM | Potency [4] 21.7 µM | Potency [6] 13.7 µM
inactive: Potency [2] | Potency [5]

CN(C)c1ccc(N)cc1
active: Potency [1] 29.9 µM | Potency [2] 23.7 µM | Potency [7] 53.2 µM | Potency [6] 13.4 µM

CC(Cc1ccc2c(c1)OCO2)NO (centres undefined)
inactive: outcome [8] | Potency [2] | Potency [3] | Potency [4] | Potency [5] | Potency [6]

CN1C(=O)[C@@H](NC(=O)c2cc3ccccc3[nH]2)N=C(c2ccccc2)c2ccccc21
inactive: outcome [8] | Potency [2] | Potency [3] | Potency [7] | Potency [4] | Potency [5] | Potency [6]

CCCCC(CC)COC(=O)c1ccccc1C(=O)OCC(CC)CCCC (centres undefined)
inactive: outcome [8] | Potency [2] | Potency [3] | Potency [7] | Potency [5] | Potency [6]

O=S(=O)(NS(=O)(=O)C(F)(F)F)C(F)(F)F
inactive: Potency [2] | Potency [3] | Potency [7] | Potency [4] | Potency [5]
active: Potency [6] 2.43 µM

CC(C)=CCN1CC[C@@]2(C)c3cc(O)ccc3C[C@@H]1[C@@H]2C
inactive: outcome [8] | Potency [2] | Potency [7] | Potency [4] | Potency [5] | Potency [6]

CC(C)N(C(=O)SC/C(Cl)=C/Cl)C(C)C
inactive: Potency [2] | Potency [3] | Potency [7] | Potency [4] | Potency [5] | Potency [6]

CCOP(=S)(NC(C)C)Oc1ccccc1C(=O)OC(C)C (centres undefined)
inactive: Potency [2] | Potency [3] | Potency [7] | Potency [5] | Potency [6]

O=[N+]([O-])[O-].[Tl+]
inactive: Potency [2] | Potency [3] | Potency [7] | Potency [4] | Potency [5]

CO/N=C(\C(=O)OC)c1ccccc1CO/N=C(\C)c1cccc(C(F)(F)F)c1
inactive: Potency [2] | Potency [7] | Potency [4] | Potency [5]

CC1(C)[C@H](/C=C2\CCSC2=O)[C@@H]1C(=O)OCc1coc(Cc2ccccc2)c1
inactive: Potency [2] | Potency [3] | Potency [7] | Potency [4] | Potency [5]
active: Potency [6] 12.2 µM

[Cl-].[Cl-].[Cl-].[Yb+3]
inactive: Potency [2] | Potency [3] | Potency [5] | Potency [6]

FC(F)C(F)(F)OCC(Cn1cncn1)c1ccc(Cl)cc1Cl (centres undefined)
inactive: Potency [2] | Potency [3] | Potency [5]
active: Potency [7] 48.3 µM

O=S1(=O)OCC2C(CO1)C1(Cl)C(Cl)=C(Cl)C2(Cl)C1(Cl)Cl (centres undefined)
inactive: Potency [2] | Potency [3] | Potency [5] | Potency [6]

CCCCc1ccccc1
inactive: Potency [2] | Potency [3] | Potency [7] | Potency [4] | Potency [5] | Potency [6]

CCN(CC)C(=S)S
7.65 µM (active) and inactive: Potency [4]
active: Potency [7] 38.9 µM and 13.6 µM and 27.3 µM | Potency [6] 5.49 µM and 2.42 µM
inactive: Potency [2] | Potency [3] | Potency [5]

NC1CCC(CC2CCC(N)CC2)CC1 (centres undefined)
inactive: Potency [1] | Potency [2] | Potency [3] | Potency [5]

Nc1c(Cl)c(Cl)c(Cl)c(Cl)c1Cl
inactive: Potency [2] | Potency [3] | Potency [5] | Potency [6]

c1cc[n+]2c(c1)-c1cccc[n+]1CC2
active: Potency [1] 26.6 µM
inactive: Potency [2] | Potency [3] | Potency [4] | Potency [5]

CNC(=O)Oc1cc(C)cc(C(C)C)c1
inactive: Potency [1] | Potency [2] | Potency [3] | Potency [4] | Potency [5] | Potency [6]

COCCC#N
inactive: Potency [2] | Potency [3] | Potency [7] | Potency [4] | Potency [5] | Potency [6]

CC(C)[C@@H](Nc1ccc(C(F)(F)F)cc1Cl)C(=O)OC(C#N)c1cccc(Oc2ccccc2)c1 (some centres undefined)
inactive: Potency [2] | Potency [3] | Potency [7] | Potency [4] | Potency [5] | Potency [6]

COP(=O)(OC)Oc1ccc([N+](=O)[O-])cc1
inactive: Potency [2] | Potency [3] | Potency [7] | Potency [4] | Potency [5] | Potency [6]

N#CCCl
inactive: Potency [2] | Potency [3] | Potency [7] | Potency [4] | Potency [5] | Potency [6]

[O-][Cl+3]([O-])([O-])O
inactive: Potency [2] | Potency [7] | Potency [5]

Oc1cc(Cl)c(Cl)c(Cl)c1Cl
inactive: Potency [2] | Potency [7] | Potency [5]
active: Potency [6] 26.7 µM

CC(=O)[O-].CC(=O)[O-].CC(=O)[O-].[Cr+3]
inactive: Potency [2] | Potency [7] | Potency [5]
